From PubChem BioAssay
BoNT-F LC inh: blocks Botulinum neurotoxin F light chain protease; Multiplex microsphere protease cleavage assay, flow cytometry; inhibition, % at 10 µM; 360,000 compounds, 0.22% hits; AID 588497; in the data active = inhibition above about 35%, passing the limit was not always enough; inconclusive = no clear call, values can overlap the other calls
BoNT-A LC inh2: blocks Botulinum neurotoxin A light chain protease; multiplex microsphere protease substrate cleavage, flow cytometry; inhibition, % at 10 µM; 360,000 compounds, 0.17% hits
Anthrax LF inh2: inhibitors of Bacillus anthracis lethal factor protease; 360,000 compounds, 0.12% hits; inhibition, % at 10 µM; multiplex microsphere protease cleavage assay, LF; P15917
Autofluor counter: flagged as autofluorescent in microsphere protease counterscreen | AID 624483 | fluorescence intensity (concentration not given with the values) | compound autofluorescence counterscreen, microsphere flow cytometry; active compounds read high | 360,000 compounds, 3.1% hits; in the data active = fluorescence intensity above about 16000; inconclusive = no clear call, values can overlap the other calls
Numbers stand for hits; n = inactive; u = inconclusive. Only some compounds are listed: those with a hit (about 3.5% of all), similar ones and a draw of the others. Rule as the data show it, unless noted: active = inhibition above about 30%; inconclusive = no clear call, values can overlap the other calls; inactive = below that.

SMILES	BoNT-F LC inh	BoNT-A LC inh2	Anthrax LF inh2	Autofluor counter
COc1ccc(C(=O)CSc2nnc(-c3ccc(S(=O)(=O)N4CCOCC4)cc3)o2)cc1	n	n	n	20449
CCc1c(C)sc(NC(=O)OC)c1C(N)=O	n	n	n	17066
O=C(Cn1nnc(-c2ccc(CN3CCOCC3)cc2)n1)Nc1nc(-c2ccccc2)cs1	n	n	n	21308
CCn1nc(C(=O)NCc2nnc3ccccn23)c2ccccc2c1=O	n	n	n	n
Cc1nc(CC(=O)N2CCN(c3cccc(C)c3C)CC2)cs1	n	n	n	20386
C/C=C(\C)CN1CCN(c2ccccc2F)CC1	n	n	n	23234
CN1C(=S)SC(N(O)C(=O)NC2CCCCC2)C1(C)C (centres undefined)	n	u	n	21404
C=CCn1c(SCc2cccc(OC)c2)nnc1-c1ccncc1	u	n	n	n
O=C(c1c(Cl)cccc1Cl)N1CCN(c2ncccn2)CC1	n	n	n	n
COc1ccccc1-c1ccc(NC2CCCCC2)nn1	n	n	n	23544
O=C(Nn1c(-c2ccccc2)nc2ccccc2c1=O)C1CCC1	n	n	n	21456
CC(C)c1ccc(/C=C/c2[nH]c(=O)[nH]c(=O)c2[N+](=O)[O-])cc1	37	n	n	n
Cc1c(C(=O)N(CC(C)C)c2c(N)n(Cc3ccccc3)c(=O)[nH]c2=O)sc2nc3n(c(=O)c12)CCC3	n	n	32.3	u
Cc1ccc(C(=O)Nc2ccccc2C(=O)O)cc1S(=O)(=O)NCc1ccccc1	n	n	n	n
C[C@H]1CN([C@@H](C)CO)C(=O)c2cc(C#Cc3ccccn3)cnc2O[C@@H]1CN(C)Cc1ccccc1	n	n	n	n
CC(=NCC1CCCO1)c1c(O)n(C)c(=O)n(C)c1=O (centres undefined)	n	n	n	20914
CCCCNC(=O)C1(C)CCN1Cc1cc(C)ccc1C (centres undefined)	n	n	n	n
O=C(c1ccc(F)cc1Cl)N(Cc1ccco1)C1CCS(=O)(=O)C1 (centres undefined)	n	n	n	n
COc1nsnc1N1CCOCC1	n	n	n	n
CCOC(=O)c1sc(NC(=O)/C=C/c2cnn(CC)c2C)c(C(=O)OCC)c1C	n	n	n	n
O=c1c2cc(C(F)(F)F)ccc2sn1-c1ccccc1	n	n	n	n
COc1ccc(C2C(=O)N(C3CCCCCC3)CC(=O)N2Cc2ccccc2)cc1OC (centres undefined)	n	n	n	19721
CCCCCCc1cc2cc(-c3nnc(-c4ccccc4OC)o3)c(=O)oc2cc1O	n	u	n	22218
Cc1ccn2c(-c3n[nH]c(=S)n3C)c(C)nc2c1	n	n	n	n
COc1ccc(OCc2n[nH]c(=S)o2)cc1	n	n	n	n
SMILES	BoNT-F LC inh	BoNT-A LC inh2	Anthrax LF inh2	Autofluor counter
Cc1cc2cc(CN(Cc3ccc4c(c3)OCO4)C(=O)c3ccco3)c(=O)[nH]c2cc1C	n	n	n	n
COc1ccc(CNC(=O)C2CCN(S(=O)(=O)c3cccc4nonc34)CC2)cc1	n	n	n	n
CCOC(=O)c1ccc(-c2ccc3c(=O)c4ccccc4n(C)c3c2)cc1F	n	n	n	n
c1ccn(-c2ncnc3sc4c(c23)CCCC4)c1	n	n	n	n
Cc1cc(N2CCN(c3cccc(C(F)(F)F)c3)CC2)n2ncnc2n1	n	n	n	n
COc1ccccc1-c1cc(C(=O)NCCc2ccccc2)no1	n	n	n	n
CCN1C(=O)C(=O)N(CC(=O)N2CCN(c3ccccc3)CC2)C1=O	n	n	n	n
Cc1cc(C)c(CN2CCN(CCCn3ccc(NC(=O)OCc4ccccc4)nc3=O)CC2)c(C)c1	n	n	n	n
CCNC(=S)N/N=C/c1ccc(OCC(=O)Nc2ccc(C)cc2)cc1	n	n	n	20930
N#C/C(=C\c1cccs1)C(=O)N1CCOCC1	u	u	n	n
Cc1nn(CC(=O)NCc2cccs2)c(=O)c2nn(-c3ccccc3)c(C)c12	n	n	n	n
Cc1cc(/C=C2\SC(=S)NC2=O)c(C)n1C1CC1	n	n	n	20502
CCN(CC)S(=O)(=O)c1ccc(-c2nnc(SCC(C)=O)o2)cc1	n	n	n	16485
CCOC(=O)C1(Cc2cccc(F)c2)CCN(C(=O)Cn2cnnn2)CC1	n	n	n	n
Cc1cc(C)n2nc(-c3cnn(C)c3C(F)(F)F)cc2n1	n	u	n	19076
CN(C)S(=O)(=O)c1ccc(/C(O)=C2/C(=O)C(=O)N(Cc3cccnc3)C2c2ccncc2)cc1 (centres undefined)	n	n	n	17829
